Data published in PubChem BioAssay AID894 (National Center for Advancing Translational Sciences (NCATS), 2007).
Screen size: about 150,000 compounds; about 6,500 (4.3%) were called active. About 12% were inconclusive and are not listed. Only a selection was taken, and actives are over-represented in it overall. Values without a mark were called inactive. Calls follow the shape of the dose curve; as a rule, active = well fitted inhibition curve with a large enough effect (not every such curve was filed as active); inconclusive = small, poorly fitted or top-dose-only effect, or another doubt; inactive = no such curve, though single readings can be large or run the other way.
% is scaled to controls: 0 for no effect and ±100 for the full control effect; potency is read from the fitted curve at half-maximal effect.

The compounds below were run against 15-hydroxyprostaglandin dehydrogenase [NAD(+)] (Homo sapiens) (UniProt P15428) (assay: qHTS Assay for Inhibitors of HPGD (15-Hydroxyprostaglandin Dehydrogenase)). Conditions: purified HPGD, NADH fluorescence kinetic, PGE2 substrate; activity change, negative = inhibition: hits give low values.
15-hydroxyprostaglandin dehydrogenase [NAD(+)] (Homo sapiens), sequence (P15428 whole entry, looked up): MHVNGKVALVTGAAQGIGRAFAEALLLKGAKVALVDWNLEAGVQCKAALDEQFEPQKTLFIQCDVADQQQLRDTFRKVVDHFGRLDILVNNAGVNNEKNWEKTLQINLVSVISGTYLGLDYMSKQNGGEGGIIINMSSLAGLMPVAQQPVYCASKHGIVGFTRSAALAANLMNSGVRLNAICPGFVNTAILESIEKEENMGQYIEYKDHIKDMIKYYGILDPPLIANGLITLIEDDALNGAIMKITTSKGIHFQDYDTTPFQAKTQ
Procedure, shortened: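 20 nM HPGD preincubated 15 min at room temperature with compound in 50 mM Tris-HCl pH 8, 0.01% Tween 20. Started with 1 mM NAD+ and 30 uM prostaglandin E2; NADH fluorescence (360/450 nm) read 5 times over 30-s intervals, last minus first.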
`Cc1nc2ccccc2nc(C)c1=NOCc1ccc(Cl)cc1Cl` was tested, and the activity change, negative = inhibition was -8.26%. Compound `O=C(NCc1ccco1)O[C@@H]1C(=O)c2cc(Br)ccc2O[C@H]1c1ccc2c(c1)OCO2` has an activity change, negative = inhibition of -7.84%. In the case of `COc1ccc2c(Cl)c(C(=O)NCc3ccco3)sc2c1`, the Potency is reported as 14.1 µM (active). With `CC1CCCN(c2ccc(C(=O)NCCc3ccccc3)cn2)C1` (centres undefined) the Potency was 17.8 µM (active). In the case of `CCCCOc1ccc(C(=O)NCc2ccncc2)cc1`, the activity change, negative = inhibition is reported as -5.73%. For `Oc1cc2c(cc1O)CN(C(=S)NCCc1ccc(Cl)cc1)CCC2`, the Potency was 14.1 µM (active). `O=C(CCN1C(=O)c2ccccc2C1=O)NNC(=O)c1ccc(Cl)cc1Cl` was tested, and the activity change, negative = inhibition was -7.71%. With `O=C(CSc1n[nH]c(-c2cccnc2)n1)Nc1ccnc2ccccc12` the Potency was 15.8 µM (active). With `CCOC(=O)c1c(NC(=O)c2ccc(N3CCOCC3)c([N+](=O)[O-])c2)sc(C)c1C` the activity change, negative = inhibition was -7.82%. Work on `CCCCS(=O)(=O)N1C2=NC(C(=O)OC)=C(C(=O)OC)[C@@H]3N(Cc4ccccc4)c4ccccc4[C@]23C[C@H]1C(=O)OC` yielded an activity change, negative = inhibition of -6.02%. `N#Cc1ccccc1NC(=O)c1cccc(COc2ccc(Cl)cc2Cl)c1` showed an activity change, negative = inhibition of -14.4%. With `Cc1ccccc1Nc1nc(N)nc(CSc2ccccc2)n1` the activity change, negative = inhibition was -2.99%. With `CC(C)(C)NC(=O)C(=O)NCc1ccncc1` the activity change, negative = inhibition was -2.72%. `N#Cc1ccc(N2Cc3ccccc3/C2=N/C(=O)Nc2ccc(Cl)cc2)cc1` gave an activity change, negative = inhibition of -24.3%. Compound `COc1ccc(OC)c(-c2c(=O)n(OCc3ccccc3Br)c3ccccc3[n+]2[O-])c1` has an activity change, negative = inhibition of -7.2%. `CCOc1ccc(Oc2nc(C)cc(OC)n2)nn1` showed an activity change, negative = inhibition of -6.46%. Work on `COC(=O)c1c(NC(=O)CN2C(=O)NC(CCc3ccccc3)C2=O)sc2c1CCCCC2` (centres undefined) yielded an activity change, negative = inhibition of -23.3%. For `COc1ccc(S(=O)(=O)Nc2ccc3oc(C)c(C(C)=O)c3c2)cc1`, the activity change, negative = inhibition was -11.3%. With `Cc1cccc(N2C(=O)SC(N(CC(=O)O)c3cccc(C)c3)C2=O)c1` (centres undefined) the activity change, negative = inhibition was -14.2%. `COc1ccc(N2C(=O)CC(SC(C)C)C2=O)cc1` (centres undefined) gave an activity change, negative = inhibition of -4.33%. With `Cc1ccc(Cl)cc1N1CCN(C(=O)c2cccc3c(=O)c(C)c(-c4ccccc4)oc23)CC1` the activity change, negative = inhibition was 0.844%. In the case of `CCCc1nnc(NC(=O)c2cccs2)s1`, the activity change, negative = inhibition is reported as -3.96%. Compound `CCOC(=O)C1=C(C)Nc2sc(C(=O)c3ccc(Br)cc3)c(N)c2C1c1ccc(C(=O)OC)cc1` (centres undefined) has an activity change, negative = inhibition of -7.23%. With `O=C(NCc1ccco1)C1(c2ccc(Cl)cc2)CCCC1` the activity change, negative = inhibition was -8.03%. Compound `COc1cc(OC)nc(NC(=O)CCl)n1` has an activity change, negative = inhibition of -16.6%. `O=C(CN1CCN(c2ccc(O)cc2)CC1)NC1CCCc2ccccc21` (centres undefined) was tested, and the activity change, negative = inhibition was -19.6%. `COc1ccc(NS(=O)(=O)c2ccc(NC(=O)C(C)(C(F)(F)F)C(F)(F)F)cc2)nn1` gave an activity change, negative = inhibition of -19.1%. With `CC[C@H](C)[C@@H](NC(=O)O[C@@H]1C(=O)c2cc(OC)ccc2O[C@H]1c1cccc(OC)c1)C(=O)OC` the activity change, negative = inhibition was -14.9%. For `Cc1scc(C(=O)NNC(=S)NCc2ccccc2)c1C`, the activity change, negative = inhibition was -7.44%. For `Cc1ccc(/C=C(\C#N)C(=O)Nc2cccc3ncccc23)o1`, the Potency was 39.8 µM (active). `Cc1ccc(SCC(=O)Nc2ccc3c(c2)OCCO3)cc1` showed an activity change, negative = inhibition of -4%. For `CN(c1ccccc1)S(=O)(=O)c1cccc(NC(=O)Cc2c(F)cccc2Cl)c1`, the activity change, negative = inhibition was -8.06%. `O=C(O)c1cccc(N=NN2CCCCCC2)c1` was tested, and the activity change, negative = inhibition was -9.76%. `O=C(/C(=C/c1cccc(Cl)c1)c1nc2ccccc2[nH]1)c1ccccc1` showed an activity change, negative = inhibition of -17.6%. For `CC/C=C\C/C=C\C/C=C\C/C=C\C/C=C\C/C=C\CCC(=O)NCCc1ccc(O)c(O)c1`, the activity change, negative = inhibition was -14.7%. In the case of `O=C(Cn1[nH]c(=O)c2ccccc2c1=O)Nc1cccc(-c2nnc3n2CCCCC3)c1`, the Potency is reported as 14.1 µM (active). `CCOC(=O)c1c(C)[nH]c(C(=O)NCc2ccccc2OC)c1C` gave an activity change, negative = inhibition of -7.72%. `O=C(CSC1CC(=O)N(CCc2ccccc2)C1=O)Nc1ccc(Cl)cc1` (centres undefined) gave an activity change, negative = inhibition of -11.7%. Compound `COc1ccc2c(CC(=O)OCC(=O)Nc3ccccc3[N+](=O)[O-])coc2c1` has an activity change, negative = inhibition of -21.4%. `O=C(Cc1ccccc1)NNS(=O)(=O)c1ccc([N+](=O)[O-])cc1` gave an activity change, negative = inhibition of -13.6%. `COc1ccc(Cc2nnc(N/N=C/c3ccccc3O)[nH]c2=O)cc1OC` was tested, and the activity change, negative = inhibition was -16.1%. In the case of `COc1ccc(Br)cc1C(=O)Nc1cccc(C)c1C`, the activity change, negative = inhibition is reported as -28.1%. `O=C(CCN1C(=O)c2ccccc2C1=O)C1=NN[C@@H]2C(=O)N(c3ccc(F)cc3)C(=O)[C@H]12` gave an activity change, negative = inhibition of -16.3%. With `CCOC(=O)NC(=O)C(=CNc1cccc(OC)c1)C(=O)NC(=O)OCC` the activity change, negative = inhibition was -21.8%. With `CN(C)S(=O)(=O)c1ccc(N2CCCC2=O)c([N+](=O)[O-])c1` the activity change, negative = inhibition was -7.1%. For `CCOc1ccc(C(=O)NC(=S)Nc2ccc(NC(=O)C(C)C)cc2)cc1[N+](=O)[O-]`, the activity change, negative = inhibition was -3.94%. Compound `O=c1cc(O)nc(SCc2ccccc2Cl)[nH]1` has an activity change, negative = inhibition of -21.6%. With `O=C(OC1CCOC1=O)c1cccc(S(=O)(=O)Nc2ccc(F)cc2)c1` (centres undefined) the activity change, negative = inhibition was -0.633%. With `CC1CCN(C(=O)c2ccc(CSc3ccc(Cl)cc3)cc2)CC1` the Potency was 0.891 µM (active). `CCNc1nc(NC(C)C)nc(N2CC(=O)N(CC(=O)OCC)C2=N)n1` was tested, and the activity change, negative = inhibition was -1.19%. With `CCOc1ccc(-n2c(N)c(C(=O)NCC3CCCO3)sc2=S)cc1` (centres undefined) the Potency was 8.91 µM (active). `O=C(COc1cccc(F)c1)Oc1ccc(C(=O)c2ccccc2)cc1` was tested, and the Potency was 7.94 µM (active). In the case of `O=C(NCC1CCCO1)C(C(=O)c1ccccc1)n1cc(Cl)ccc1=O` (centres undefined), the activity change, negative = inhibition is reported as -7.62%. With `CCCc1cc(=O)[nH]c(SCc2cc(=O)oc3c(C)c(C)ccc23)n1` the Potency was 3.55 µM (active). With `c1nnc2c3c4c(sc3ncn12)CCC4` the activity change, negative = inhibition was -16.5%. Compound `COCCNC(=O)c1ccccc1NS(=O)(=O)c1ccc(C)c([N+](=O)[O-])c1` has an activity change, negative = inhibition of 1.9%. Work on `COCCNc1nc(N)c([N+](=O)[O-])c(NCCO)n1` yielded an activity change, negative = inhibition of -10.5%. In the case of `c1ccc(-c2nnc3n2NC(c2ccc4c(c2)OCO4)S3)cc1` (centres undefined), the Potency is reported as 14.1 µM (active). `COC(C(=O)Nc1ccc(C(C)=O)cc1)c1ccccc1` (centres undefined) showed an activity change, negative = inhibition of -9.31%.
